Assay results taken from PubChem BioAssay (NCATS).
Results filed as inconclusive are left out. Activity calls are given as the source filed them. The call rests on the fitted dose curve; in most records, active means well fitted inhibition curve with a large enough effect; inconclusive means small, poorly fitted or top-dose-only effect; inactive means flat fitted curve, though single readings scatter.

Each molecule was assayed on CRL-7250 (assay: qHTS assay to identify novel small-molecules to repurpose for Merkel cell carcinoma treatment (AID 1296009; further: nearly all actives have a fitted effect of over 60% in size)). Settings: MCC and control cell lines, CellTiter-Glo viability, 72 h; series mostly up to 44.8 µM.
How it was run: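 Cell viability measured by CellTiter-Glo following 72 hr compound treatment at 37 degree celsius, with NPC and MIPE libraries tested in 8- and 11-point concentration series.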

Question: With `CC(S)C(=O)NCC(=O)O` (stereo not given) as the molecule, how does the outcome read?
Answer: The outcome was “inactive”.

Question: With `CC1(C)S[C@@H]2[C@H](NC(=O)Cc3ccccc3)C(=O)N2[C@H]1C(=O)O` (tested in a mixture with another compound) as the molecule, how does the outcome read?
Answer: Its outcome is “inactive”.

Question: With `CC(C)(C(=O)O)c1ccc(C(O)CCCN2CCC(C(O)(c3ccccc3)c3ccccc3)CC2)cc1` (stereo not given) as the molecule, how does the outcome read?
Answer: Its outcome is “inactive”.

Question: How did the outcome turn out when `Cc1[nH]cnc1CN1CCc2c(c3ccccc3n2C)C1=O` was run?
Answer: Its outcome is “inactive”.

Question: How did the outcome turn out when `CNS(=O)(=O)CCc1ccc2[nH]cc(C3CCN(C)CC3)c2c1` was run?
Answer: Its outcome is “inactive”.

Question: Which outcome does the source give for `CS(=O)(=O)CCNCc1ccc(-c2ccc3ncnc(Nc4ccc(OCc5cccc(F)c5)c(Cl)c4)c3c2)o1` here?
Answer: The outcome was “inactive”.

Question: How did the outcome turn out when `C1N2CN3CN1CN(C2)C3` was run?
Answer: The outcome was “inactive”.

Question: `Cc1ccccc1C(OCCN(C)C)c1ccccc1` (stereo not given) was tested. Which outcome did it give?
Answer: Its outcome is “inactive”.

Question: With `O=NN(CCCl)C(=O)NCCCl` as the molecule, how does the outcome read?
Answer: The outcome was “inactive”.

Question: How did the outcome turn out when `O=C1NC(=O)C(c2ccccc2)(c2ccccc2)N1` was run?
Answer: Its outcome is “inactive”.

Question: For `NNCCc1ccccc1`, which outcome is on record?
Answer: The outcome was “inactive”.

Question: For `CS(=O)c1ccc(-c2nc(-c3ccc(F)cc3)c(-c3ccncc3)[nH]2)cc1` (stereo not given), which outcome is on record?
Answer: The outcome was “inactive”.

Question: With `CS(=O)(=O)OCCCCOS(C)(=O)=O` as the molecule, how does the outcome read?
Answer: Its outcome is “inactive”.

Question: With `COc1cc2nc(N3CCN(C(=O)C4CCCO4)CC3)nc(N)c2cc1OC` (stereo not given) as the molecule, how does the outcome read?
Answer: Its outcome is “inactive”.

Question: `CC12CC3CC(C)(C1)CC(N)(C3)C2` was tested. Which outcome did it give?
Answer: Its outcome is “inactive”.

Question: For `Cc1ccc(-c2cc(C(F)(F)F)nn2-c2ccc(S(N)(=O)=O)cc2)cc1`, which outcome is on record?
Answer: The outcome was “inactive”.

Question: Which outcome does the source give for `CN(C)C(=N)N=C(N)N` here?
Answer: Its outcome is “inactive”.

Question: With `CCOC(=O)[C@H](CCc1ccccc1)N[C@@H](C)C(=O)N1Cc2cc(OC)c(OC)cc2C[C@H]1C(=O)O` as the molecule, how does the outcome read?
Answer: The outcome was “inactive”.

Question: With `CCN(CC)C(=S)SSC(=S)N(CC)CC` as the molecule, how does the outcome read?
Answer: The outcome was “inactive”.

Question: How did the outcome turn out when `Cc1cccc(C)c1OCC(C)N` (stereo not given) was run?
Answer: Its outcome is “inactive”.

Question: `CC(CN(C)C)CN1c2ccccc2CCc2ccccc21` (stereo not given) was tested. Which outcome did it give?
Answer: Its outcome is “inactive”.

Question: How did the outcome turn out when `O[C@@H]1CO[C@H]2[C@@H]1OC[C@@H]2O` was run?
Answer: Its outcome is “inactive”.

Question: `C[C@@H]1CC(=O)NN=C1c1ccc(NN=C(C#N)C#N)cc1` was tested. Which outcome did it give?
Answer: The outcome was “inactive”.

Question: With `CCCCCOC(=O)Nc1nc(=O)n([C@@H]2O[C@H](C)[C@@H](O)[C@H]2O)cc1F` as the molecule, how does the outcome read?
Answer: The outcome was “inactive”.

Question: Which outcome does the source give for `O=c1n(CCCN2CCN(c3cccc(Cl)c3)CC2)nc2ccccn12` here?
Answer: The outcome was “inactive”.

Question: Which outcome does the source give for `CC(=O)Nc1nnc(S(N)(=O)=O)s1` here?
Answer: Its outcome is “inactive”.

Question: With `CN(C)CCc1c[nH]c2ccc(C[C@H]3COC(=O)N3)cc12` as the molecule, how does the outcome read?
Answer: Its outcome is “inactive”.

Question: With `Cc1cc2c(s1)Nc1ccccc1N=C2N1CCN(C)CC1` as the molecule, how does the outcome read?
Answer: The outcome was “inactive”.

Question: With `COc1ccccc1OCC(O)COC(N)=O` (stereo not given) as the molecule, how does the outcome read?
Answer: Its outcome is “inactive”.

Question: `C[C@H]1O[C@H](O[C@H]2[C@H](O)[C@@H](O)[C@@H](O[C@H]3[C@H](O)[C@@H](O)[C@H](O)O[C@@H]3CO)O[C@@H]2CO)[C@H](O)[C@@H](O)[C@@H]1N[C@H]1C=C(CO)[C@@H](O)[C@H](O)[C@H]1O` was tested. Which outcome did it give?
Answer: Its outcome is “inactive”.

Question: With `CNCCc1ccccn1` as the molecule, how does the outcome read?
Answer: Its outcome is “inactive”.

Question: How did the outcome turn out when `CCN(CC)CCCC(C)Nc1ccnc2cc(Cl)ccc12` (stereo not given) was run?
Answer: The outcome was “inactive [at 9.27 µM]”.

Question: How did the outcome turn out when `O=C1NC(c2ccccc2)(c2ccccc2)C(=O)N1COP(=O)(O)O` was run?
Answer: The outcome was “inactive”.

Question: Which outcome does the source give for `CCN(CC)CCOC(=O)C1(C2CCCCC2)CCCCC1` here?
Answer: Its outcome is “inactive”.

Question: For `CC(C(=O)O)c1cccc(C(=O)c2ccccc2)c1` (stereo not given), which outcome is on record?
Answer: The outcome was “inactive”.

Question: How did the outcome turn out when `Cc1nc2n(c(=O)c1CCN1CCC(c3noc4cc(F)ccc34)CC1)CCC[C@H]2O` was run?
Answer: The outcome was “inactive [at 17.4 µM]”.

Question: Which outcome does the source give for `C[C@H]1c2cccc(O)c2C(O)=C2C(=O)[C@]3(O)C(O)=C(C(N)=O)C(=O)[C@@H](N(C)C)[C@@H]3[C@@H](O)[C@@H]21` here?
Answer: Its outcome is “inactive”.

Question: With `CC(C)Nc1cccnc1N1CCN(C(=O)c2cc3cc(NS(C)(=O)=O)ccc3[nH]2)CC1` as the molecule, how does the outcome read?
Answer: The outcome was “inactive”.

Question: With `Oc1cn2c(n1)Nc1ccc(Cl)c(Cl)c1C2` as the molecule, how does the outcome read?
Answer: The outcome was “inactive [at 17.4 µM]”.

Question: For `CCN(CCO)CCCC(C)Nc1ccnc2cc(Cl)ccc12` (stereo not given), which outcome is on record?
Answer: Its outcome is “inactive [at 4.96 µM]”.
